Data: PubChem BioAssay (NCATS)
Results filed as inconclusive are left out. Active and inactive are the calls of the source. Calls follow the shape of the dose curve; as a rule, active = well fitted inhibition curve with a large enough effect; inconclusive = small, poorly fitted or top-dose-only effect; inactive = flat fitted curve, though single readings scatter.

Key:
Test in all cases: qHTS profiling for inhibitors of Plasmodium falciparum proliferation (AID 504749); also: nearly all actives have a fitted effect of over 60% in size
Conditions in all cases: P. falciparum in erythrocytes, SYBR Green DNA, 72 h; series mostly up to 28.7 µM
CP329 = tested on: CP329
Procedure, shortened: (§1)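 P. falciparum-infected erythrocytes (0.3% parasitemia, 2.5% hematocrit final) were exposed to compounds for 72 h at 37 C in 5% CO2, then lysed with SYBR Green buffer overnight at room temperature; parasite DNA fluorescence was normalized to artemisinin and DMSO controls.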

CP335 = tested on: CP335
Procedure, shortened: as §1

DFO2036 = tested on: DFO2036
Procedure, shortened: as §1

DIV30 = tested on: DIV30
Procedure, shortened: as §1

Dd2 = tested on: Dd2
Procedure, shortened: as §1

ECU = tested on: ECU
Procedure, shortened: as §1

FAB9 = tested on: FAB9
Procedure, shortened: as §1

HB3 = tested on: HB3
Procedure, shortened: as §1

ICS = tested on: ICS
Procedure, shortened: as §1

JCK = tested on: JCK
Procedure, shortened: as §1

N140 = tested on: N140
Procedure, shortened: as §1

P93_24 = tested on: P93_24
Procedure, shortened: as §1

P94_40 = tested on: P94_40
Procedure, shortened: as §1

PC15 = tested on: PC15
Procedure, shortened: as §1

PC49 = tested on: PC49
Procedure, shortened: as §1

DIV14 = tested on: DIV14
Procedure, shortened: as §1

DIV17 = tested on: DIV17
Procedure, shortened: as §1

PAD = tested on: PAD
Procedure, shortened: as §1

PC26 = tested on: PC26
Procedure, shortened: as §1

GB4 = tested on: GB4
Procedure, shortened: as §1

Measured: Potency
Potency is read from the fitted curve at half-maximal effect.

COc1ccc2nc(S(=O)Cc3ncc(C)c(OC)c3C)[nH]c2c1 (stereo unspecified)
active: ICS 14.1 µM
not listed: DIV14 | DIV17 | PAD | PC26 | GB4
inactive: all other assays above

C#Cc1cccc(Nc2ncnc3cc(OCCOC)c(OCCOC)cc23)c1
active: DIV14 8.49 µM | DIV17 15.1 µM | ICS 11.2 µM | P94_40 12.6 µM | PAD 11.2 µM
inactive: CP329 | Dd2 | FAB9 | JCK | PC49

O=NN(CCCl)C(=O)NCCCl
not listed: CP335 | DFO2036 | ICS | GB4
inactive: all other assays above

NC[C@H](O)c1ccc(O)c(O)c1
not listed: DIV14
inactive: all other assays above

Oc1ccc(C2CNCCc3c2cc(O)c(O)c3Cl)cc1 (stereo unspecified)
not listed: ICS | GB4
inactive: all other assays above

Cc1oncc1C(=O)Nc1ccc(C(F)(F)F)cc1
active: ICS 3.16 µM
not listed: HB3 | P93_24 | DIV17 | GB4
inactive: all other assays above

CCCc1nn(C)c2c(=O)[nH]c(-c3cc(S(=O)(=O)N4CCN(C)CC4)ccc3OCC)nc12
active: ICS 11.2 µM
not listed: DIV30
inactive: all other assays above

OC(CN1CCC(Cc2ccc(F)cc2)CC1)c1ccc(Cl)cc1 (stereo unspecified)
active: CP335 3.79 µM | DIV14 1.07 µM | DIV17 0.953 µM | DIV30 1.9 µM | Dd2 2.51 µM | ECU 1.58 µM | GB4 1.2 µM | HB3 8.91 µM | ICS 0.355 µM | JCK 2 µM | N140 0.794 µM | P93_24 1.58 µM | P94_40 1.58 µM | PAD 0.631 µM | PC15 2 µM | PC26 1.51 µM | PC49 1.58 µM
inactive: CP329
